# Assays:
# Assay in all cases: PBM; 200 nM protein, PBS
# Details in all cases: dsDNA, one strand shown
# [1] = target: HESX1 (Homo sapiens, UniProt Q9UBX0 95-180, R165K)
# [2] = target: SHOX (Homo sapiens, UniProt O15266 103-189)
# [3] = target: ALX4 (Homo sapiens, UniProt Q9H161 200-286, Q225E)
# [4] = target: HESX1 (Homo sapiens, UniProt Q9UBX0 95-180)
# [5] = target: MSX2 (Homo sapiens, UniProt P35548 130-214, R199I)
# [6] = target: ALX1 (Homo sapiens, UniProt Q15699 118-204, L144V)
# [7] = target: ALX3 (Homo sapiens, UniProt O95076 139-225, N203Q)
# ALX3 (Homo sapiens, UniProt O95076 139-225, N203Q), sequence (O95076 139-225 N203Q): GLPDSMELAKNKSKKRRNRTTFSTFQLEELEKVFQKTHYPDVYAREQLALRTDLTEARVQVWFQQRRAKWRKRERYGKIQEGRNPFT
# [8] = target: SHOX (Homo sapiens, UniProt O15266 103-189, R173C)
# SHOX (Homo sapiens, UniProt O15266 103-189, R173C), sequence (O15266 103-189 R173C): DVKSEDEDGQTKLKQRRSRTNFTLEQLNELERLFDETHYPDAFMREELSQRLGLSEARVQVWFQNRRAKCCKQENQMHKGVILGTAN
# [9] = target: ALX1 (Homo sapiens, UniProt Q15699 118-204, L144R)
# ALX1 (Homo sapiens, UniProt Q15699 118-204, L144R), sequence (Q15699 118-204 L144R): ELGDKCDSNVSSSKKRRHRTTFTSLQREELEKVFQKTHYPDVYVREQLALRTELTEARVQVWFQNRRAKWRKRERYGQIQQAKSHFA
# [10] = target: ALX3 (Homo sapiens, UniProt O95076 139-225)
# ALX3 (Homo sapiens, UniProt O95076 139-225), sequence (O95076 139-225): as the sequence (O95076 139-225 N203Q) above, with Q65N counted along it
# [11] = target: PROP1 (Homo sapiens, UniProt O75360 56-141)
# PROP1 (Homo sapiens, UniProt O75360 56-141), sequence (O75360 56-141): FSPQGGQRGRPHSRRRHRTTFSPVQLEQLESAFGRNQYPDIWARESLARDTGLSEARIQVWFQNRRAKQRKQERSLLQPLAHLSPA
# [12] = target: HESX1 (Homo sapiens, UniProt Q9UBX0 95-180, R109Q)
# HESX1 (Homo sapiens, UniProt Q9UBX0 95-180, R109Q), sequence (Q9UBX0 95-180 R109Q): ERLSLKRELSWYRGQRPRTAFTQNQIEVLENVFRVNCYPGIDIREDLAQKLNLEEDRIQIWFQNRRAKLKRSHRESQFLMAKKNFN
# [13] = target: PROP1 (Homo sapiens, UniProt O75360 56-141, R99H)
# PROP1 (Homo sapiens, UniProt O75360 56-141, R99H), sequence (O75360 56-141 R99H): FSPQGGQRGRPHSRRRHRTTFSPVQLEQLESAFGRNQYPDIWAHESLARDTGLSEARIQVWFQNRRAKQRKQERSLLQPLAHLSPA
# [14] = target: ALX3 (Homo sapiens, UniProt O95076 139-225, L168Q)
# ALX3 (Homo sapiens, UniProt O95076 139-225, L168Q), sequence (O95076 139-225 L168Q): as the sequence (O95076 139-225 N203Q) above, with L30Q, Q65N counted along it
# [15] = target: HESX1 (Homo sapiens, UniProt Q9UBX0 95-180, P111T)
# HESX1 (Homo sapiens, UniProt Q9UBX0 95-180, P111T), sequence (Q9UBX0 95-180 P111T): as the sequence (Q9UBX0 95-180 R109Q) above, with Q15R, P17T counted along it
# [16] = target: ALX3 (Homo sapiens, UniProt O95076 139-225, L168V)
# ALX3 (Homo sapiens, UniProt O95076 139-225, L168V), sequence (O95076 139-225 L168V): as the sequence (O95076 139-225 N203Q) above, with L30V, Q65N counted along it
# [17] = target: PROP1 (Homo sapiens, UniProt O75360 56-141, F88S)
# PROP1 (Homo sapiens, UniProt O75360 56-141, F88S), sequence (O75360 56-141 F88S): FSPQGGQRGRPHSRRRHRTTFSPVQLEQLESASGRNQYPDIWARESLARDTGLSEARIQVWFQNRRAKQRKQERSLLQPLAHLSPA
# [18] = target: HESX1 (Homo sapiens, UniProt Q9UBX0 95-180, F115L)
# HESX1 (Homo sapiens, UniProt Q9UBX0 95-180, F115L), sequence (Q9UBX0 95-180 F115L): as the sequence (Q9UBX0 95-180 R109Q) above, with Q15R, F21L counted along it
# [19] = target: ALX1 (Homo sapiens, UniProt Q15699 118-204)
# ALX1 (Homo sapiens, UniProt Q15699 118-204), sequence (Q15699 118-204): as the sequence (Q15699 118-204 L144R) above, with R27L counted along it
# [20] = target: ALX3 (Homo sapiens, UniProt O95076 139-225, N203S)
# ALX3 (Homo sapiens, UniProt O95076 139-225, N203S), sequence (O95076 139-225 N203S): as the sequence (O95076 139-225 N203Q) above, with Q65S counted along it
# HESX1 (Homo sapiens, UniProt Q9UBX0 95-180, R165K), sequence (Q9UBX0 95-180 R165K): as the sequence (Q9UBX0 95-180 R109Q) above, with Q15R, R71K counted along it
# MSX2, sequence (P35548 130-214 R199I): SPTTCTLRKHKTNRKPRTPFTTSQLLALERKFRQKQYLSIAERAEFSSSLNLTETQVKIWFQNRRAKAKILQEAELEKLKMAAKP
# SHOX (Homo sapiens, UniProt O15266 103-189), sequence (O15266 103-189): as the sequence (O15266 103-189 R173C) above, with C71R counted along it
# HESX1 (Homo sapiens, UniProt Q9UBX0 95-180), sequence (Q9UBX0 95-180): as the sequence (Q9UBX0 95-180 R109Q) above, with Q15R counted along it
# ALX4, sequence (Q9H161 200-286 Q225E): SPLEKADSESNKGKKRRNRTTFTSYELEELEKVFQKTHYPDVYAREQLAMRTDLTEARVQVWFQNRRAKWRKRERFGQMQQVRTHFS
# ALX1 (Homo sapiens, UniProt Q15699 118-204, L144V), sequence (Q15699 118-204 L144V): as the sequence (Q15699 118-204 L144R) above, with R27V counted along it
Sequence,binding signal [1],binding signal [2],binding signal [3],binding signal [4],binding signal [5],binding signal [6],binding signal [7],binding signal [8],binding signal [9],binding signal [10],binding signal [11],binding signal [12],binding signal [13],binding signal [14],binding signal [15],binding signal [16],binding signal [17],binding signal [18],binding signal [19],binding signal [20]
ATCAATTA,"13.5 upbm affinity estimate (log intensity, higher = more binding, comparable within an allelic series)","12.6 upbm affinity estimate (log intensity, higher = more binding, comparable within an allelic series)","13.7 upbm affinity estimate (log intensity, higher = more binding, comparable within an allelic series)","13.4 upbm affinity estimate (log intensity, higher = more binding, comparable within an allelic series)","13.1 upbm affinity estimate (log intensity, higher = more binding, comparable within an allelic series)","12 upbm affinity estimate (log intensity, higher = more binding, comparable within an allelic series)","8.5 upbm affinity estimate (log intensity, higher = more binding, comparable within an allelic series)","10.1 upbm affinity estimate (log intensity, higher = more binding, comparable within an allelic series)","11.8 upbm affinity estimate (log intensity, higher = more binding, comparable within an allelic series)","12.7 upbm affinity estimate (log intensity, higher = more binding, comparable within an allelic series)","11.8 upbm affinity estimate (log intensity, higher = more binding, comparable within an allelic series)","10.2 upbm affinity estimate (log intensity, higher = more binding, comparable within an allelic series)","12.2 upbm affinity estimate (log intensity, higher = more binding, comparable within an allelic series)","10.9 upbm affinity estimate (log intensity, higher = more binding, comparable within an allelic series)","12.1 upbm affinity estimate (log intensity, higher = more binding, comparable within an allelic series)","10.4 upbm affinity estimate (log intensity, higher = more binding, comparable within an allelic series)","7.84 upbm affinity estimate (log intensity, higher = more binding, comparable within an allelic series)","8.22 upbm affinity estimate (log intensity, higher = more binding, comparable within an allelic series)","12.8 upbm affinity estimate (log intensity, higher = more binding, comparable within an allelic series)","8.66 upbm affinity estimate (log intensity, higher = more binding, comparable within an allelic series)"
CTAATTAC,"13.2 upbm affinity estimate (log intensity, higher = more binding, comparable within an allelic series)","12.8 upbm affinity estimate (log intensity, higher = more binding, comparable within an allelic series)","13.8 upbm affinity estimate (log intensity, higher = more binding, comparable within an allelic series)","13.2 upbm affinity estimate (log intensity, higher = more binding, comparable within an allelic series)","13.2 upbm affinity estimate (log intensity, higher = more binding, comparable within an allelic series)","12.2 upbm affinity estimate (log intensity, higher = more binding, comparable within an allelic series)","8.37 upbm affinity estimate (log intensity, higher = more binding, comparable within an allelic series)","10.1 upbm affinity estimate (log intensity, higher = more binding, comparable within an allelic series)","11.8 upbm affinity estimate (log intensity, higher = more binding, comparable within an allelic series)","12.9 upbm affinity estimate (log intensity, higher = more binding, comparable within an allelic series)","12 upbm affinity estimate (log intensity, higher = more binding, comparable within an allelic series)","9.51 upbm affinity estimate (log intensity, higher = more binding, comparable within an allelic series)","12 upbm affinity estimate (log intensity, higher = more binding, comparable within an allelic series)","11 upbm affinity estimate (log intensity, higher = more binding, comparable within an allelic series)","11.8 upbm affinity estimate (log intensity, higher = more binding, comparable within an allelic series)","10.5 upbm affinity estimate (log intensity, higher = more binding, comparable within an allelic series)","7.85 upbm affinity estimate (log intensity, higher = more binding, comparable within an allelic series)","7.95 upbm affinity estimate (log intensity, higher = more binding, comparable within an allelic series)","12.9 upbm affinity estimate (log intensity, higher = more binding, comparable within an allelic series)","8.5 upbm affinity estimate (log intensity, higher = more binding, comparable within an allelic series)"
AGCAATTA,"12.6 upbm affinity estimate (log intensity, higher = more binding, comparable within an allelic series)","11.9 upbm affinity estimate (log intensity, higher = more binding, comparable within an allelic series)","13 upbm affinity estimate (log intensity, higher = more binding, comparable within an allelic series)","12.7 upbm affinity estimate (log intensity, higher = more binding, comparable within an allelic series)","13.2 upbm affinity estimate (log intensity, higher = more binding, comparable within an allelic series)","11.6 upbm affinity estimate (log intensity, higher = more binding, comparable within an allelic series)","8.32 upbm affinity estimate (log intensity, higher = more binding, comparable within an allelic series)","9.41 upbm affinity estimate (log intensity, higher = more binding, comparable within an allelic series)","11.3 upbm affinity estimate (log intensity, higher = more binding, comparable within an allelic series)","12.4 upbm affinity estimate (log intensity, higher = more binding, comparable within an allelic series)","11.4 upbm affinity estimate (log intensity, higher = more binding, comparable within an allelic series)","9.19 upbm affinity estimate (log intensity, higher = more binding, comparable within an allelic series)","11.4 upbm affinity estimate (log intensity, higher = more binding, comparable within an allelic series)","10.5 upbm affinity estimate (log intensity, higher = more binding, comparable within an allelic series)","11.1 upbm affinity estimate (log intensity, higher = more binding, comparable within an allelic series)","9.97 upbm affinity estimate (log intensity, higher = more binding, comparable within an allelic series)","7.59 upbm affinity estimate (log intensity, higher = more binding, comparable within an allelic series)","7.88 upbm affinity estimate (log intensity, higher = more binding, comparable within an allelic series)","12.2 upbm affinity estimate (log intensity, higher = more binding, comparable within an allelic series)","8.41 upbm affinity estimate (log intensity, higher = more binding, comparable within an allelic series)"
CCTAATTA,"13.4 upbm affinity estimate (log intensity, higher = more binding, comparable within an allelic series)","13 upbm affinity estimate (log intensity, higher = more binding, comparable within an allelic series)","14.1 upbm affinity estimate (log intensity, higher = more binding, comparable within an allelic series)","13.3 upbm affinity estimate (log intensity, higher = more binding, comparable within an allelic series)","13.2 upbm affinity estimate (log intensity, higher = more binding, comparable within an allelic series)","12.2 upbm affinity estimate (log intensity, higher = more binding, comparable within an allelic series)","8.45 upbm affinity estimate (log intensity, higher = more binding, comparable within an allelic series)","10.4 upbm affinity estimate (log intensity, higher = more binding, comparable within an allelic series)","11.8 upbm affinity estimate (log intensity, higher = more binding, comparable within an allelic series)","12.9 upbm affinity estimate (log intensity, higher = more binding, comparable within an allelic series)","12.1 upbm affinity estimate (log intensity, higher = more binding, comparable within an allelic series)","9.96 upbm affinity estimate (log intensity, higher = more binding, comparable within an allelic series)","12.2 upbm affinity estimate (log intensity, higher = more binding, comparable within an allelic series)","11.2 upbm affinity estimate (log intensity, higher = more binding, comparable within an allelic series)","12 upbm affinity estimate (log intensity, higher = more binding, comparable within an allelic series)","10.8 upbm affinity estimate (log intensity, higher = more binding, comparable within an allelic series)","7.86 upbm affinity estimate (log intensity, higher = more binding, comparable within an allelic series)","8.21 upbm affinity estimate (log intensity, higher = more binding, comparable within an allelic series)","12.9 upbm affinity estimate (log intensity, higher = more binding, comparable within an allelic series)","8.58 upbm affinity estimate (log intensity, higher = more binding, comparable within an allelic series)"

# From article PMC11006913
